Source: PubChem BioAssay (EPA / NIEHS)
“And” between values parts separate entries of the source, which are not always exact repeats. Identical values can stand only once. The source holds several records for some structures; these can differ, active in one and inactive in another. The source made the active and inactive calls. The calls were made as follows: active = hit-call score of the fitted dose curve at least 0.9, where 1 is the maximum; inactive = score below 0.9.

The molecules below were run on Interferon-gamma inducible Protein 10 (IP10), CXCL10 (gene 3627) (assay: BSK_hDFCGF_IP10: BioMAP Diversity Plus: hDFCGF Assay for Interferon-gamma inducible Protein 10 (IP10) Biomarker Activity (AID 2283053)). Conditions: primary human foreskin fibroblasts; actives raise or lower the signal.
Description: BSK_hDFCGF is a cell-based, multiplexed-readout assay that uses foreskin fibroblast, a human skin primary cell, with measurements taken at 24 hours after chemical dosing in a 96-well plate.BSK_hDFCGF_IP10 is an assay component measured in the BSK_hDFCGF assay. It measures IP-10 antibody related to regulation of gene expression using ELISA technology.Data from the assay component BSK_hDFCGF_IP10 was analyzed into 1 assay endpoint. This assay endpoint, BSK_hDFCGF_IP10, was analyzed with bidirectional fitting relative to DMSO as the negative control and baseline of activity. Using a type of binding reporter, gain or loss-of-signal activity can be used to understand changes in the signaling as they relate to the gene CXCL10. Furthermore, this assay endpoint can be referred to as a primary readout, because this assay has produced multiple assay endpoints where this one serves a signaling function. To generalize the intended target to other relatable targets, this assay endpoint is annotated to the cytokine intended target family, where the subfamily is chemotactic factor.
The levels of cell surface (or secreted, indicated by the prefix "s") biomarker endpoints were measured by ELISA. Overt cytotoxicity to cells in confluent adherent cultures (all systems other than the BT system) was assessed by measuring total protein levels using sulforhodamine B (SRB) staining in parallel cultures at the time of biomarker measurements, indicated as SRB endpoints. For proliferation assays for adherent cell types, individual cell types are cultured at sub-confluence and relative cell numbers quantified by SRB staining at time points optimized for each system (48 h: 3C and CASM3C systems; 72 h: BT and HDF3CGF systems; 96 h: SAg system). SRB was performed by staining cells with 0.1% SRB after fixation with 10% TCA and reading wells at 560 nm.Viability and proliferation of PBMC (T cells) was quantified by Alamar Blue reduction for the SAg and BT systems. For PBMC viability (referred to as PBMC Cytotoxicity within the assay endpoint names), cells were plated (75,000/well in a 96-well plate) and then chemical samples added for 1 h before addition of activators, SEB and TSST-1 (20 ng/mL final concentration each). Cells were incubated for 90 h. Then, Alamar Blue (20 uL/well) (Invitrogen, Cat DAL1100) was added for 6 h, and the plates were read with a fluorescence microplate reader at 546/580 nm (excitation/emission). For PBMC proliferation, cells were plated and activated as above but incubated for only 16 h prior to addition of Alamar Blue. Plates were read after 6 h.

Structure (SMILES)	outcome	AC50
CC[C@H]1OC(=O)[C@H](C)[C@@H](O[C@H]2C[C@@](C)(OC)[C@@H](O)[C@H](C)O2)[C@H](C)[C@@H](O[C@@H]2O[C@H](C)C[C@H](N(C)C)[C@H]2O)[C@](C)(O)C[C@@H](C)C(=O)[C@H](C)[C@@H](O)[C@]1(C)O	inactive	
CC1=CC(=O)CC(C)(C)C1	inactive	
CC(C)(O)c1coc(S(=O)(=O)NC(=O)Nc2c3c(cc4c2CCC4)CCC3)c1	inactive	
CC(C)CC(C)(O)C#CC(C)(O)CC(C)C (stereo not given)	inactive	
COc1ccc(-n2nc(C(F)F)cc2-c2ccc(S(C)=O)cc2)cc1 (stereo not given)	inactive	
C=CC(=C)CCC=C(C)C	inactive	
CC(=O)OCCC(C)C	inactive	
CCCCCCc1ccc(O)cc1O		29.8 µM (active)
O=C(OC[C@H]1O[C@@H](OC(=O)c2cc(O)c(O)c(OC(=O)c3cc(O)c(O)c(O)c3)c2)[C@H](OC(=O)c2cc(O)c(O)c(OC(=O)c3cc(O)c(O)c(O)c3)c2)[C@@H](OC(=O)c2cc(O)c(O)c(OC(=O)c3cc(O)c(O)c(O)c3)c2)[C@@H]1OC(=O)c1cc(O)c(O)c(OC(=O)c2cc(O)c(O)c(O)c2)c1)c1cc(O)c(O)c(OC(=O)c2cc(O)c(O)c(O)c2)c1		0.986 µM (active)
CCOc1cccc(-n2cc(C(=O)N3CCN(c4cc(C(=O)O)c5ccccc5c4)CC3)nc2-c2ccc(C)cc2)c1		10.4 µM (active)
Cn1cnc([N+](=O)[O-])c1Sc1ncnc2nc[nH]c12	inactive	4.43 µM (active) and 7.98 µM (active)
CCOC(=O)c1ccc(C2CCC(NC[C@H](O)COc3ccc(O)c(NS(C)(=O)=O)c3)CC2)cc1 (stereo not given in full)		21.8 µM (active)
CN(C)c1ccc(N=NS(=O)(=O)O)cc1	inactive	
CCCCC(CC)COC(=O)c1ccc(C(=O)OCC(CC)CCCC)cc1 (stereo not given)	inactive	
O=P(OC(CCl)CCl)(OC(CCl)CCl)OC(CCl)CCl	inactive	
CCC(C)(C)C(=O)O[C@H]1C[C@@H](C)C=C2C=C[C@H](C)[C@H](CC[C@@H]3C[C@@H](O)CC(=O)O3)[C@H]21		31.4 µM (active)
O=C(O)c1cc(N=Nc2ccc(S(=O)(=O)Nc3ccccn3)cc2)ccc1O	inactive	
CCN(C(=O)c1cc(C)cc(OC[C@H](C)Nc2ccncc2)c1)C(C)C	inactive	
CCc1cc(SCc2sc(-c3ccc(C(F)(F)F)cc3)nc2CN2CCN(c3ccc(OC)cc3)CC2)ccc1OCC(=O)O		2.18 µM (active)
On1ccccc1=S		0.422 µM (active)

Structure (SMILES)	outcome	AC50
CC(C)CCCCCCOC(=O)c1ccc(C(=O)OCCCCCCC(C)C)c(C(=O)OCCCCCCC(C)C)c1	inactive	
CCCN(C1CCN(C(=O)C2CCNCC2)CC1)[C@@H]1CCc2ccc(OC)cc2C1	inactive	
O=c1n(CC2CO2)c(=O)n(CC2CO2)c(=O)n1CC1CO1 (stereo not given)	inactive	
CC(=O)OC[C@H]1O[C@@](COC(C)=O)(O[C@H]2O[C@H](COC(C)=O)[C@@H](OC(C)=O)[C@H](OC(C)=O)[C@H]2OC(C)=O)[C@@H](OC(C)=O)[C@@H]1OC(C)=O	inactive	
CNS(=O)(=O)c1cc(C(=O)N2CCC(CCN3C4CCC3CC(n3c(C)nc5ccccc53)C4)(c3cccc(F)c3)CC2)c(Cl)cc1F (stereo not given)	inactive	
CC/C(=C\C(=N/O)C(N)=O)C(C)[N+](=O)[O-] (stereo not given)	inactive	
O=C1OC(=O)C2C3C=CC(C3)C12 (stereo not given)	inactive	
O=C1CCCCCN1	inactive	
Cc1ccc(O)cc1	inactive	
Cc1ccc(C)c(O)c1	inactive	
CCCC(=O)OCC	inactive	
COc1cccc(-c2ccc(/C=C\CN3CCCCCC3)cc2Cl)c1		27.3 µM (active)
COC(=O)c1ccccc1O	inactive	
Clc1nc(Cl)c(Cl)c(Cl)c1Cl	inactive	
CC(C)c1cccc(C(C)C)c1N1C(=O)c2ccc(O)cc2C1=O		27.9 µM (active)
NC(=O)NO	inactive	
O=c1[nH]c2ccc(S(=O)CCN3CCC(Cc4ccc(F)cc4)CC3)cc2o1 (stereo not given)	inactive	
CC(C)=CCCC(C)CCO (stereo not given)	inactive	
O=C(O)c1cccc(N(Cc2cccnc2)c2ccc(OC(F)F)c(OC(F)F)c2)c1	inactive	
